Measurements from PubChem BioAssay AID743279 (National Center for Advancing Translational Sciences (NCATS), 2014).
Hit rate of the full screen: of about 360,000 compounds, about 17,000 (4.7%) were called active. Inconclusive results (about 5%) are left out. The list comes from a sample in which actives are over-represented; it also holds similar structures and randomly drawn compounds. A number with no mark means an inactive call. Cut-off read from the data, not from the text of the source: active = activity change below about -50%; inconclusive = mostly about -30% to -49%; inactive = weaker than that.
% is set by controls: 0 for no effect and ±100 for the full control effect.

Experiment: qHTS for Inhibitors of Inflammasome Signaling: IL-1-beta AlphaLISA Primary Screen
Settings: THP-1 LPS/ATP IL-1B secretion, 16 h; at 57.5 µM, active compounds read low
Description: Inflammasomes are a set of intracellular multi-protein complexes that enable autocatalytic activation of inflammatory caspases and drive the innate immune response to counter harmful agents. […] A qHTS assay, based on AlphaLISA technology, was developed to screen the Molecular Libraries Small Molecule Repository (MLSMR) to look for novel inflammasome inhibitors. The assay detects IL-1B using AlphaLISA anti-IL-1B acceptor and donor beads. A decreased emission signal, indicating reduced IL-1B secretion, is the desired outcome for this assay. NIH Chemical Genomics Center [NCGC] NIH Molecular Libraries Probe Centers Network [MLPCN] MLPCN Grant: MH095513 Assay Provider: Shyam Biswal Ph.D., Johns Hopkins University Immunity. 2012 Jul 27;37(1):85-95. PMID: 22819042 [2] Curr Pharm Des. 2012;18(16):2320-8. PMID: 22390695
Three microliters containing 3000 THP-1 cells were dispensed into the wells of solid, white, tissue culture treated Greiner 1,536-well plates. Library compounds and positive control, Glyburide, were pin-transferred (23 nL) by a Kalypsys pin-tool equipped with a 1,536-pin array, resulting in final compound concentration ranges of 2.5 nM to 57.5 uM. After 1 hr of cell culture incubation (37 °C, 5% CO2), 1 microL of 1 microg/mL lipopolysaccharide (250 ng/mL, final) and 5 mM ATP (1.25 mM, final) were added to stimulate the cells. After 16 hr of cell culture incubation with the compounds, 1.5 uL of anti-IL-1B acceptor beads (6 ug/mL, final) and biotinylated antibody (0.6 nM, final) were added to the plate, followed by a 1 hr incubation at ambient temperature. To detect the secreted IL-1B, 1.5 uL of AlphaLISA SA-Donor beads (24 ug/mL, final) were added, followed by 30 min of incubation in the dark at ambient temperature. The AlphaLISA signal was read by a PerkinElmer EnVision plate reader with an ultrasensitive luminescence detector and 1536 Plate HTS AlphaScreen aperture (excitation of 680nm and emission of 615nm).
With `Cc1ccc2c(c1)C1CN(C)CCC1N2C(=S)Nc1ccc(OC(F)F)cc1` (stereo unspecified) the activity change was -62.4% (active).
For `COc1ccc(Oc2cn[nH]c2-c2ccc(OC)cc2O)cc1`, the activity change was -82.8% (active).
For `CC(=O)Nc1ccc(NC(=O)COc2ccc(S(=O)(=O)NC(C)c3ccccc3)cc2)cc1` (stereo unspecified), the activity change was 18.3%.
In the case of `S=C(NCc1cccnc1)Nc1ccc(Cl)cc1Cl`, the activity change is reported as 11%.
Work on `CCc1ccc(NC(=O)C(=O)NNC(=O)c2cccs2)cc1` yielded an activity change of -11.1%.
`COc1ccc(C/C(N)=N/OC(=O)c2ccco2)cc1OC` showed an activity change of 9.63%.
For `COc1cccc(-n2nc(C(=O)N3CCN(Cc4ccccc4)CC3)c3ccccc3c2=O)c1`, the activity change was -16.4%.
Compound `COc1ccc(CC(=O)Nc2ccccc2NC(=O)c2ccco2)cc1OC` has an activity change of 12.9%.
Work on `CC(=NC1CCN(Cc2ccccc2)CC1)c1c(O)[nH]c(=O)[nH]c1=O` yielded an activity change of 4.26%.
With `c1ccc(CN2CCC(N=C3NN=C(c4ccc5c(c4)OCCO5)CS3)CC2)cc1` the activity change was -81.5% (active).
For `O=C(NCc1ccccc1)C1=C[C@H](C2CC2)C[C@H](OCc2ccc(CO)cc2)O1`, the activity change was -25.1%.
In the case of `CCC(Sc1nncn1C)C(=O)Nc1nnc(-c2ccc(Cl)cc2)s1` (stereo unspecified), the activity change is reported as -11%.
`CN(CCc1ccccc1)C(=O)c1cccc(NC(=O)Cc2cccc(NC(=O)C3CCCN(C(=O)C4CCC4)C3)c2)c1` (stereo unspecified) gave an activity change of -17.1%.
With `O=C(c1ccccc1)c1ccc(C(=O)N2CCN(c3ccccc3)CC2)cc1` the activity change was -8.14%.
With `Cc1ccc(C(=O)/C=C/c2c(C)nn(-c3ccccc3)c2Cl)cc1` the activity change was -95% (active).
Work on `Cc1cc2[nH]ncc2cc1NC(=S)NC(=O)c1ccccc1` yielded an activity change of -1.02%.
For `Cc1c(NC(=O)c2coc(=O)c(Br)c2)c(=O)n(-c2ccccc2)n1C`, the activity change was -72.5% (active).
`O=C(CCC(=O)OCc1ccc(Cl)cc1)Nc1ccccc1` showed an activity change of 15%.
Compound `CC(=O)N[C@H]1[C@H]([C@H](O)[C@H](O)CO)OC(C(=O)O)=C[C@@H]1O` has an activity change of 1.96%.
In the case of `N/C(=N\OC(=O)Cc1ccc([N+](=O)[O-])cc1)c1ccccn1`, the activity change is reported as -21.1%.
Work on `CCOc1nc(NCCN2CCOCC2)nc(Nc2ccc(C)cc2)n1` yielded an activity change of -27.7%.
Compound `CC(C)C(C)(C#N)NC(=O)CSc1nc2scc(-c3ccccc3)c2c(=O)[nH]1` (stereo unspecified) has an activity change of 18.7%.
Work on `CC1CCN(C(=O)COC(=O)c2cc(S(=O)(=O)N3CCOCC3)ccc2Cl)CC1` yielded an activity change of 11%.
`COC(=O)C1=CN(Cc2ccc(OC)c(OC)c2)C=C(C(=O)OC)C1c1cccs1` showed an activity change of 17.5%.
For `COc1ccc([C@H]2N[C@]3(CCCN(Cc4ccco4)C3=O)[C@H]3C(=O)N(C)C(=O)[C@@H]23)cc1`, the activity change was -4.35%.
Compound `Cc1cc(C)c2nc(N(CCN(C)C)C(=O)/C=C/c3cccs3)sc2c1` has an activity change of 16.5%.
With `CC1=C(C(=O)N(C(C)C)C(C)C)CC(CC(=O)NCCCCc2ccccc2)C(=O)N1CCC1=CCCCC1` (stereo unspecified) the activity change was -59% (active).
For `Cc1cccc(Oc2c([N+](=O)[O-])c(=O)n(C)c3ccccc23)c1`, the activity change was -101% (active).
For `COc1ccc(C(C(=O)NCc2ccccc2)n2c(=O)c(-c3ccccc3)nc3ccccc32)cc1` (stereo unspecified), the activity change was -6.01%.
In the case of `S=C(NC1CCCCC1)NN1CCOCC1`, the activity change is reported as 31.1%.
`C#CCOc1ccccc1/C=C1/C(=O)ON=C1C` showed an activity change of -15%.
Work on `c1ccc2c(C[n+]3csc4ccccc43)cccc2c1` yielded an activity change of -14.6%.
With `Cc1nc(Nc2ccccc2C)c2cnn(C)c2n1` the activity change was 5.45%.
In the case of `OCCc1ccc(NCCc2ccco2)cc1`, the activity change is reported as -19.5%.
In the case of `c1ccc(C[C@H]2CNCCN2CCC23CC4CC(CC(C4)C2)C3)cc1`, the activity change is reported as -74.5% (active).
`O=[N+]([O-])c1ccc(C(S(=O)(=O)Cc2ccccc2)S(=O)(=O)Cc2ccccc2)cc1` showed an activity change of -14.4%.
Compound `C[C@@H]1CN([C@@H](C)CO)C(=O)CCCn2nncc2CO[C@H]1CN(C)C(=O)Nc1ccc(C(F)(F)F)cc1` has an activity change of -7.03%.
For `CCOc1ccc(OCc2ccc(C(=O)N(C)c3ccccc3)o2)cc1`, the activity change was -7.29%.
Compound `Cc1ccccc1N1CCN(C(=O)c2cccnc2)CC1` has an activity change of -6.96%.
Work on `CCN(CC(=O)NCCCN1CCOCC1)S(=O)(=O)c1cc(Cl)ccc1Cl` yielded an activity change of -11.7%.
Compound `Cc1cc(C)c(S(=O)(=O)NCC(c2ccc3c(c2)OCO3)N2CCOCC2)c(C)c1` (stereo unspecified) has an activity change of 0%.
`Nc1nc2c(Br)ccc(Br)c2cc1C(=O)NCCc1ccccc1` showed an activity change of 0%.
Compound `CCOC(=O)c1c(C)[nH]c(C)c1C(=O)COC(=O)/C=C/c1cccc([N+](=O)[O-])c1` has an activity change of -15%.
`COc1ccccc1-n1c(SCC(=O)Nc2ccc(Cl)cc2)nc(O)c(Cc2ccccc2)c1=O` showed an activity change of 0%.
With `O=C1CCC/C=C/C[C@@H](CC(=O)N(CCO)Cc2ccccc2)C(=O)NC[C@H](c2ccccc2)O1` the activity change was -15.8%.
With `CCN(CC)P(=O)(Nc1ccc(SC(F)F)cc1)c1ccc(N(C)C)cc1NC(=O)c1ccco1` (stereo unspecified) the activity change was -50.2% (active).
With `C#CCOCCOCCOCCNc1nc(N2CCN(C(=O)CCCCCCCCCCNC(=O)[C@H](CCCCN)n3cc(C)nn3)CC2)nc(N2CCN(C(=O)CCCCCCCCCCNC(=O)[C@H](CO)n3cc(CCCSC)nn3)CC2)n1` the activity change was -81.7% (active).
With `O=C(Nc1nnc(CCOCCOCCc2nnc(NC(=O)c3ccco3)s2)s1)c1ccco1` the activity change was -5.99%.
For `CCCCc1c(-c2ccc(Br)cc2)ncn1CCc1ccccc1OC`, the activity change was -93.2% (active).
`CC1(C)OC(=O)C2=C(C[C@@H](C3CCCCC3)O[C@@H]2c2ccc(Cl)cc2)O1` gave an activity change of 0%.
`COc1ccc(NC(=O)C2(C)Cc3c(-c4cccc(NC(C)=O)c4)ccnc3O2)cc1` (stereo unspecified) showed an activity change of 48.5%.
With `O=C(Nc1ccnn1C1CCN(C/C=C/c2ccc(F)cc2)CC1)C1CCCC1` the activity change was -71.6% (active).
For `Cc1ccc(Nc2nc(-c3ccc(O)cc3O)cs2)nc1`, the activity change was -66.7% (active).
In the case of `O=C(Nc1ccc(F)cc1)N1CCCC(c2nc3c(nnn3Cc3ccccc3Cl)c(=O)[nH]2)C1` (stereo unspecified), the activity change is reported as -15.2%.
In the case of `Nc1cc(=O)c2[nH]cnc2[nH]1`, the activity change is reported as 17.6%.
With `CC1CCC2(CC1)NC(=O)N(CC(=O)NCc1ccco1)C2=O` (stereo unspecified) the activity change was 5.54%.
With `Clc1c(OCCCn2ccnc2)ccc2ccccc12` the activity change was -77% (active).
In the case of `Nc1nc(CSc2nnnn2-c2ccccc2)nc(Nc2ccccc2)n1`, the activity change is reported as -29.1%.
`Cc1ccccc1-n1c(SCC(=O)NCc2cccs2)nnc1-c1ccncc1` showed an activity change of -2.89%.
With `CCN(C[C@H]1N[C@@](Cc2ccccc2)(C(=O)OC)[C@H]2C(=O)N(Cc3ccccc3)C(=O)[C@@H]12)C(=O)c1ccc(C)cc1` the activity change was -54.1% (active).
`COCCCNC(=O)CSc1nc2ccc(N3CCOCC3)cc2c(=O)n1CCc1ccccc1` showed an activity change of -8.48%.
With `CC(C)(C)CC(=O)Nc1nc(C(N)Cc2ccc(C(F)(F)F)cc2)cs1` (stereo unspecified) the activity change was -83.8% (active).
Compound `O=C(NCc1ccc(F)cc1)c1cc(C2CCCCN2C(=O)c2ccccn2)on1` (stereo unspecified) has an activity change of 42.4%.
Compound `CCC(c1nnnn1-c1ccc2c(c1)OCCO2)N1CCN(c2ccc(C(F)(F)F)cn2)CC1` (stereo unspecified) has an activity change of 25.4%.
`Cc1cccc(S(=O)(=O)N(C)C[C@@H]2OCc3cnnn3CCCC(=O)N([C@H](C)CO)C[C@@H]2C)c1` showed an activity change of -0.819%.
`COc1cccc(CNC(=O)[C@@H]2CCCN2C(=O)[C@@H]2CCCN2C(=O)c2ccccc2)c1` showed an activity change of 0%.
In the case of `COc1cccc(CN(C)CC(=O)Nc2ccccc2C(=O)Nc2ccccc2)c1`, the activity change is reported as 58.1%.
`Cc1ccnc(NC(=O)Cn2ccc([N+](=O)[O-])n2)c1` showed an activity change of 15.1%.
Compound `COc1ccc(C(=O)Nc2cccc(/C=C(/CCC(=O)O)c3nc4ccccc4s3)c2)cc1` has an activity change of 51.8%.
In the case of `COc1ccc(C(=O)Nc2ccccc2C(=O)N2CCN(c3ccccc3)CC2)cc1`, the activity change is reported as 0%.
In the case of `CCOC(=O)C1CCCN(C(=O)C2CCN(S(=O)(=O)c3ccc(Cl)c(C(F)(F)F)c3)CC2)C1` (stereo unspecified), the activity change is reported as 16.1%.
In the case of `Cc1c(C(=O)N2CCN(c3ccc(F)cc3)CC2)oc2c1C(=O)CCC2`, the activity change is reported as 14.7%.
Work on `Cc1cccc(C)c1NC(=O)CNC(=O)c1ccc(N2CCOCC2)c([N+](=O)[O-])c1` yielded an activity change of -0.22%.
In the case of `Cc1noc(C)c1NC(=O)N(C)C[C@@H]1Oc2cc(Br)ccc2S(=O)(=O)N([C@@H](C)CO)C[C@H]1C`, the activity change is reported as -11.1%.
`CC(OC(=O)C1CC(=O)N(Cc2ccccc2)C1)C(=O)Nc1ccccc1[N+](=O)[O-]` (stereo unspecified) showed an activity change of 16.6%.
In the case of `Cc1cc(C)nc(S/C=C/C(=O)c2ccccc2)n1`, the activity change is reported as -104% (active).
For `O=C1C(Sc2cccc(F)c2)=C[C@@]2(O)CC[C@@H](O)[C@]1(Sc1cccc(F)c1)[C@H]2O`, the activity change was 8.29%.
For `COc1cc([N+](=O)[O-])ccc1NC(=O)COC(=O)CCOc1ccc(C)cc1`, the activity change was -81.7% (active).
`CCCCCCn1c(=O)n2n(c1=O)C[C@]1(OC(=O)NCc3ccc(OC)c(OC)c3)CN(S(=O)(=O)c3ccc(C)cc3)C[C@]1(O)C2` gave an activity change of -2.71%.
Work on `CSc1ncc(Sc2ccccc2)c(C(=O)O)n1` yielded an activity change of 5.96%.
Compound `CN1CCn2cnc(C(=O)NCC(=O)OC(C)(C)C)c2C1=O` has an activity change of 3.21%.
With `COC(=O)[C@@]12C[C@@H](CC(=O)N3CCC(c4ccccc4)CC3)C(=O)N(Cc3ccccc3)C1=CCC(C)(C)C2` the activity change was -70.2% (active).
Compound `COc1ccc(C(=O)CCC(=O)Nc2cccnc2)c(OC)c1` has an activity change of -9.85%.
`CC(NC(=O)COC(=O)Cn1cc(C(F)(F)F)ccc1=O)c1ccccc1` (stereo unspecified) gave an activity change of -0.662%.
Work on `CC1C=CCC2C(=O)N(c3cccc(C(=O)N4CCCCCC4)c3)C(=O)C12` (stereo unspecified) yielded an activity change of 23.7%.
For `Nn1cnnc1N/N=C/c1cc([N+](=O)[O-])c(Cl)cc1Cl`, the activity change was -61.8% (active).
With `CC(=O)c1cccc(-c2ccc(CN3C(CC(C)C)C(=O)N(Cc4cn(CC5CCCCC5)nn4)CCS3(=O)=O)cc2)c1` (stereo unspecified) the activity change was -9.9%.
In the case of `CC(=O)NCCc1ccc(S(=O)(=O)N(C)C2CCS(=O)(=O)C2)cc1` (stereo unspecified), the activity change is reported as 0%.
`C/C(=N/Nc1ccc(Cl)cc1)c1cnnc(-c2ccccc2)n1` gave an activity change of 58.2%.
`Cc1nnc(NC(=O)CCCOc2ccccc2)s1` showed an activity change of 19.1%.
`COC(=O)[C@@]1(Cc2ccc(F)cc2)[C@H]2c3cc(C(=O)N(C)C)n(CCc4c[nH]c5ccc(OC)cc45)c3C[C@H]2CN1C(=O)c1ccccc1` gave an activity change of -25.7%.
